About 690 (0.19%) of roughly 360,000 compounds were called active. What follows is part of a selection rich in actives, with near analogues and random picks from the rest. Values without a mark were called inactive.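 Rule for the calls: active = fluorescence ratio to DMSO below 75%, the collection mean minus 3 SD; inconclusive = too few cells collected in the well; inactive = the rest.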

ATP-binding cassette sub-family B member 6 (Homo sapiens), sequence (Q9NP58 whole entry, looked up): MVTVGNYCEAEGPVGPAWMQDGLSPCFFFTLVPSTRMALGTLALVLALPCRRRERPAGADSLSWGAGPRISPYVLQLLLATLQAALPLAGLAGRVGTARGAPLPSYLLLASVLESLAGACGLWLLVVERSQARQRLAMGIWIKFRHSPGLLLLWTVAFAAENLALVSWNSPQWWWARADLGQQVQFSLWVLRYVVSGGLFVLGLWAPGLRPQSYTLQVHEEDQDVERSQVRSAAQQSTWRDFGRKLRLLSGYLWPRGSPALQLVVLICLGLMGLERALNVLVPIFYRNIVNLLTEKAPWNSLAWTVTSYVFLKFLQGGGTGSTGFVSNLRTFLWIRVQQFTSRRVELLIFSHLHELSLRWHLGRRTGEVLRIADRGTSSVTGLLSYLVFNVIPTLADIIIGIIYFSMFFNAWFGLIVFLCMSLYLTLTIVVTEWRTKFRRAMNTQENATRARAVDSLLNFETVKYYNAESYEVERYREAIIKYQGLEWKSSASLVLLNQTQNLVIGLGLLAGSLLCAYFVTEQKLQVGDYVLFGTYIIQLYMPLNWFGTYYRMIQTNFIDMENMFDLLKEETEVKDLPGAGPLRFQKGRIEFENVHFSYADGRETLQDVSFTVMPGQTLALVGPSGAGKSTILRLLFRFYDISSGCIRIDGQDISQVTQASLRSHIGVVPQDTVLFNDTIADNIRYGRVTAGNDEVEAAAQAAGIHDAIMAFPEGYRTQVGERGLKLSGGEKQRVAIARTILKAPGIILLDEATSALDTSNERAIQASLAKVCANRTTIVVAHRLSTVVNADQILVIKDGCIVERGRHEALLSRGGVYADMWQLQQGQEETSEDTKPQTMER

The assay has as its target ATP-binding cassette sub-family B member 6 (Homo sapiens) (UniProt Q9NP58). Put plainly: blockers of ABCB6-driven porphyrin uptake – K562-ABCB6 cells, flow cytometry, MLPCN library, primary screen (AID 602162).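 Note: signal is porphyrin accumulated inside mitochondria; 100% equals median channel fluorescence of DMSO control wells; lower ratio means ABCB6 inhibition with less porphyrin fluorescence.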 The following applies: K562-ABCB6 porphyrin accumulation, 1 h, at 10 µM, hits give low values.
For `CC(C)(C)C1CCC(C(=O)NCC(c2cccs2)N2CCOCC2)CC1` (stereo not given), the fluorescence ratio to DMSO was 98%. Then `CCOc1ccc(C(=O)COC(=O)c2ccc(-n3cnnn3)cc2)cc1`, with 101%. Then `CCOC(=O)c1cc(-c2sc(NC(=O)c3ccccc3)nc2C)n(-c2ccc(Br)cc2)n1`, with 90%; and `COc1ccccc1CNC(=O)CSc1nc(=O)n(Cc2ccncc2)c2c1CCC2`, with 100%; and `CCOC(=O)C1CCCN(C(=O)COc2ccc(N(C)S(=O)(=O)c3ccc(C)cc3)cc2)C1` (stereo not given), with 98%. Take `Cc1ccc(S(=O)(=O)N2CCC(Oc3ccc(-n4cnnn4)cc3)CC2)cc1`: the fluorescence ratio to DMSO was 96%. Regarding `CCOc1cc2[nH]c(=S)n(Cc3ccc(C(=O)NCCOC)cc3)c(=O)c2cc1OCC`, the fluorescence ratio to DMSO is 98%. Then `Cc1cc(Cl)ccc1OCCCC(=O)NCc1ccccn1`, with 89%; and `CC(C(=O)Nc1ccc(F)c(F)c1F)N1CCCCCC1` (stereo not given), with 74% (active); and `COc1cc2[nH]c(=S)n(Cc3ccc(C)o3)c(=O)c2cc1OC`, with 100%. For the molecule `COc1cccc(N(CC(=O)NCCSc2ccccn2)S(C)(=O)=O)c1`, the fluorescence ratio to DMSO is 99%. Then `COc1ccc(CCNS(=O)(=O)c2ccc(F)cc2)cc1OC`, with 62% (active); and `CC(C)(C)C(=O)c1cnc(Nc2ccccc2)s1`, with 94%; and `Cc1c(C(=O)NC(=S)NCc2cccnc2)oc2ccccc12`, with 99%. Then `CC(Oc1ccccc1)C(=O)NN1Cc2ccccc2C1=N` (stereo not given), with 99%; and `COc1ccc(CNC(=O)CN2C(=O)NC3(CCCc4sccc43)C2=O)cc1` (stereo not given), with 93%. The value for `COc1ccc(C(=O)OCC(=O)c2ccc(Cl)s2)c(OC)c1OC` was 101%. Regarding `COc1ccc(CNC(=O)COC(=O)c2c(C)nn(-c3ccccc3)c2C)cc1OC`, the fluorescence ratio to DMSO was 98%. The value for `COC(=O)C(=Nc1ccccc1)/C(C(=O)C(=O)N(C)c1ccccc1)=C(\O)c1ccc(Cl)cc1` was 94%. The value for `O=C(CSc1nc2ncccc2[nH]1)Nc1ccc2c(c1)OCCO2` was 103%. The value for `COc1ccc(CCNS(=O)(=O)c2ccc(Cl)s2)cc1OC` was 88%. As for `CCC(=O)N1CCCC1(C)C(=O)Nc1ccc2c(c1)CCN2C(C)=O` (stereo not given), the fluorescence ratio to DMSO is 72% (active). Then `O=C1OC(Oc2ccc(Br)cc2)(c2ccccc2)c2ccccc21` (stereo not given), with 93%; and `CC1CCCCC1NC(=O)NC(=O)COC(=O)C1=NN(c2ccccc2)C(=O)CC1` (stereo not given), with 102%. The value for `COc1ccccc1C(=O)c1ccccc1C(=O)c1ccccc1` was 102%. Then `COc1ccc(CCNc2nc(C)cc(C)n2)cc1OC`, with 95%.

As to `COc1cc([N+](=O)[O-])ccc1NC(=S)N1CCN(c2ccccn2)CC1`, the fluorescence ratio to DMSO was 98%. Then `CSC1=NN(c2ccccc2)CN(c2ccccc2)N1C`, with 98%. Then `Cc1ccc(Cl)cc1N1CCN(C(=O)c2cccc3c(=O)c(C)c(-c4ccccc4)oc23)CC1`, with 73% (active); and `CCCOc1ccc(C(=O)C(CCC(CNCC)C(=O)c2ccc(OCCC)cc2)CNCC)cc1` (stereo not given), with 94%; and `Cc1ccccc1OC(=O)Cn1c(C(F)(F)F)nc2ccccc21`, with 93%. The value for `O=C(CN1C(=O)NC2(CCCC2)C1=O)Nc1ccc(F)c(F)c1F` was 104%; that for `O=C(Cc1cccs1)NCc1cccc(C(F)(F)F)c1` was 68% (active).

In the case of `O=C(c1ccc(Cl)cc1)c1cnc(Nc2ccccc2)s1`, the fluorescence ratio to DMSO is 70% (active). The value for `CCC(c1nnnn1-c1ccc2c(c1)OCCO2)N1CCN(c2ccc(C(F)(F)F)cn2)CC1` (stereo not given) was 99%. The value for `Cc1cc(C(=O)CSc2nc(N)cc(=O)[nH]2)c(C)n1CCc1ccc(Cl)cc1` was 95%; that for `COc1ccccc1S(=O)(=O)NCc1ccc(C(=O)N(C)Cc2ccc(F)cc2)cc1` was 92%. Then `COc1ccc(CCNC2=C(Cl)C(=O)N(Cc3ccccc3)C2=O)cc1OC`, with 73% (active). On to `O=C(NCc1cccs1)C(=O)NCC1OCCCN1S(=O)(=O)c1ccc(F)cc1` (stereo not given), for which the fluorescence ratio to DMSO is 103%.

For the molecule `CC1CCN(C(NC(=O)c2ccco2)C(=O)c2ccccc2)CC1` (stereo not given), the fluorescence ratio to DMSO was 99%.

On to `CCn1c(COc2ccccc2)nnc1SCC(=O)Nc1ccc2c(c1)OCCO2`, for which the fluorescence ratio to DMSO was 73% (active).

With `Cc1cc(C)cc(NC(=O)NCc2ccccn2)c1`, the fluorescence ratio to DMSO is 58% (active). For the molecule `CC1CCN(C(=O)CSc2nnc(-c3ccco3)n2N)CC1`, the fluorescence ratio to DMSO was 95%. As for `Cc1cc(C(=O)CSc2nc(N)cc(=O)[nH]2)c(C)n1-c1cccc(F)c1`, the fluorescence ratio to DMSO is 72% (active). The value for `O=C(CSc1nnc(Nc2ccccc2F)s1)NC1CCCC1` was 101%; that for `Cc1ccc(SCC(=O)Nc2nncs2)cc1` was 99%. Regarding `COc1ccc(CC(=O)NCc2nnc(SCC(=O)Nc3ncc(C)s3)n2C)cc1`, the fluorescence ratio to DMSO is 103%. The value for `N#Cc1cccc(NC(=O)C2CCCN(C(=O)c3ccc(Cl)cc3)C2)c1` (stereo not given) was 104%; that for `CCN(CC(=O)Nc1ccc(NC(C)=O)cc1)C(=O)C1CC(=O)N(c2ccc3c(c2)OCCO3)C1` (stereo not given) was 91%.

For the molecule `CC(=O)Nc1ccccc1C(=O)C(=O)Nc1ccc(F)cc1`, the fluorescence ratio to DMSO was 104%. Then `COC(=O)Cc1nc2c(N)nc(N)nc2[nH]c1=O`, with 97%. Then `Cc1cc(C)c(C(=O)CSc2nc(C)cc(=O)[nH]2)c(C)c1`, with 101%. Take `O=C(Nc1ccccc1Cl)/C(Cl)=C(\Cl)S(=O)c1ccccc1` (stereo not given): the fluorescence ratio to DMSO was 43% (active). Then `COc1cccc(NC(=O)CS(=O)(=O)c2cn(CC(=O)N3CCOCC3)c3ccccc23)c1`, with 97%; and `CS(=O)(=O)N(CC(=O)N1CCN(c2ccc(F)cc2)CC1)C1CCCCC1`, with 94%; and `COC(=O)c1ccc(CSc2ccc(S(=O)(=O)N3CCCCC3)cn2)cc1`, with 100%.

Take `O=C(Nc1cc(=O)[nH]c2ncnn12)c1ccccc1Cl`: the fluorescence ratio to DMSO is 101%.

In the case of `O=S1(=O)CC(N2CCN(Cc3ccccc3F)CC2)CN1Cc1cn(Cc2cccc(C(F)(F)F)c2)nn1` (stereo not given), the fluorescence ratio to DMSO is 96%.

On to `O=C(COC(=O)c1cccc(Cl)c1Cl)NC1CCCCCC1`, for which the fluorescence ratio to DMSO was 93%. Then `O=C(NCCSc1ncc(-c2ccccc2)[nH]1)c1ccco1`, with 74% (active); and `Cc1cccc(NC(=O)c2ccc(OCC(=O)NCc3ccccc3)cc2)c1C`, with 97%. The value for `O=C(O)c1ccn(COc2ccc(Br)cc2)n1` was 95%; that for `CCOC(=O)CSc1nc(N2CCOCC2)c2c(c1C#N)CC(C(C)C)OC2` (stereo not given) was 97%. The value for `CCOc1cc(/C=C2/N=C(c3ccc(C(C)(C)C)cc3)OC2=O)cc(Cl)c1OS(C)(=O)=O` was 102%; that for `CCn1ccnc1CNC(=O)CC1C(=O)NCCN1Cc1ccc(F)cc1Cl` (stereo not given) was 92%.

`Cc1ccc(CCNC(=O)c2ccc3nc4ccccc4c(=O)n3c2)cc1`: the fluorescence ratio to DMSO is 100%. Then `OCCC1CN(Cc2ccc(Oc3ncccn3)cc2)CCN1CCc1ccccc1` (stereo not given), with 101%; and `Cc1ccc(S(=O)(=O)N(CC(=O)N2CCc3ccccc3C2)c2cccc(Cl)c2)cc1`, with 90%. Regarding `CCc1ccccc1OCC(=O)Nc1ccc(C)c(S(=O)(=O)N2CCCCCC2)c1`, the fluorescence ratio to DMSO is 90%. The value for `C=CCc1cccc(/C=N/NC(=O)COc2ccc(-n3cnnn3)cc2)c1O` was 93%. Take `CCOC(=O)[C@]12CCC=C1N(Cc1ccco1)C(=O)[C@H](CC(=O)NCc1cccc(C(F)(F)F)c1)C2`: the fluorescence ratio to DMSO is 107%. Then `Cc1cnc(NC(=O)Cn2cnc3c2c(=O)n(C)c(=O)n3C)s1`, with 101%; and `O=C(COc1ccc(-n2cnnn2)cc1)Nc1ccccc1Cl`, with 73% (active); and `CCOC1=C2[C@H]([C@H]3C(=O)N(c4ccccc4)C(=O)[C@H]3C1)[C@@H](c1ccccc1)N(S(=O)(=O)c1ccc(C)cc1)[C@H]2c1ccccc1`, with 104%. Then `O=C(COc1nsnc1N1CCOCC1)Nc1ccccc1Cl`, with 95%; and `COc1c(O)ccc2c1CN1CCc3cc4c(cc3C1C2)OCO4` (stereo not given), with 102%.

Regarding `COc1ccc(/C=C(\NC(=O)c2ccc(OCC(C)C)cc2)C(=O)OCc2ccco2)cc1`, the fluorescence ratio to DMSO is 100%. The value for `C/C(CCc1ccccc1)=N\NC(=O)c1ccc(CN2CCOCC2)cc1` was 97%. Then `Cc1ccc(S(=O)(=O)N2C[C@@H]3CCCC[C@@H]3[C@@H](C)[C@H]2c2cn(Cc3ccccc3)c3ccc(F)cc23)cc1`, with 97%; and `CCCNS(=O)(=O)c1ccc2c(c1)CCCN2C(C)=O`, with 75%; and `O=C(CSc1nnc(C2CC2)n1Cc1ccccc1)Nc1cccnc1Cl`, with 85%. The value for `Cc1cccc(N2CCN(C(=O)CCS(=O)(=O)c3ccc4c(c3)NC(=O)C(C)S4)CC2)c1C` (stereo not given) was 74% (active); that for `CCOc1ccc(NC(=O)CCC(=O)NNC(=O)NC2CCCCC2)cc1` was 98%; that for `NC(=O)c1ncc(C(F)(F)F)cc1Oc1ccc(F)cc1` was 91%. Regarding `CCOc1ccc(S(=O)(=O)NCCC(=O)N2CCCCCCC2)cc1`, the fluorescence ratio to DMSO was 98%.

On to `Cc1ccc2[nH]c3c(=O)n(CC(=O)NCCc4ccc(Cl)cc4)ncc3c2c1`, for which the fluorescence ratio to DMSO is 96%. For the molecule `CCCOP(=O)(c1ccc(N(C)C)cc1)C(O)c1cc(OC)c(OC)c(OC)c1` (stereo not given), the fluorescence ratio to DMSO is 94%.

`Cc1ccc(SCC(=O)Nc2ncc(C)s2)cc1`: the fluorescence ratio to DMSO was 71% (active).

As to `CS(=O)(=O)N1CCC(C(=O)N2CCN(c3ccccc3)CC2)CC1`, the fluorescence ratio to DMSO is 108%. With `N#CCCN1CCN(S(=O)(=O)c2ccc(S(=O)(=O)NC3CCCCC3)cc2)CC1`, the fluorescence ratio to DMSO is 96%. For `CCCn1c(O)c(CN2CCCC(C)C2)c(C)c(C#N)c1=O` (stereo not given), the fluorescence ratio to DMSO is 96%. Then `O=C(Nn1cnc2ccccc2c1=O)c1ccc([N+](=O)[O-])cc1Cl`, with 98%.

On to `CCOc1ccc(OCC(=O)OC(C)C(=O)NC2CCCCC2C)cc1` (stereo not given), for which the fluorescence ratio to DMSO is 99%. The value for `Cc1ccn(-c2cccc(-n3ccc(C)n3)n2)n1` was 104%; that for `CC(C(=O)Nc1ccccc1-c1ccccc1)N1CCOCC1` (stereo not given) was 104%.

For the origin of these results see PubChem BioAssay AID602162 (NMMLSC, 2011).
